# A selection: hits, their analogues and other compounds. The true share with any hit is near 3.5%.
# ATG4B inhibitor: ATG4B (human) cysteine protease inhibition. hit rate 0.51% among 340,000. ATG4B cleavage of LC3-PLA2, NBD-HPC fluorescence, 1 h. Q9Y4P1. inhibition, % at 8.33 µM. AID 504462; in the data active means inhibition above about 40%
# CHRM1 PAM: human CHRM1 positive allosteric modulation; activation, % at 3 µM; hit rate 0.088% among 360,000; P11229; CHO-K1 hM1, Fluo-8 calcium fluorescence, ACh EC20; 0% = ACh EC20, 100% = maximal ACh; in the data active means activation above about 19%, passing the limit was not always enough
# Target sequence (P11229 whole entry, looked up): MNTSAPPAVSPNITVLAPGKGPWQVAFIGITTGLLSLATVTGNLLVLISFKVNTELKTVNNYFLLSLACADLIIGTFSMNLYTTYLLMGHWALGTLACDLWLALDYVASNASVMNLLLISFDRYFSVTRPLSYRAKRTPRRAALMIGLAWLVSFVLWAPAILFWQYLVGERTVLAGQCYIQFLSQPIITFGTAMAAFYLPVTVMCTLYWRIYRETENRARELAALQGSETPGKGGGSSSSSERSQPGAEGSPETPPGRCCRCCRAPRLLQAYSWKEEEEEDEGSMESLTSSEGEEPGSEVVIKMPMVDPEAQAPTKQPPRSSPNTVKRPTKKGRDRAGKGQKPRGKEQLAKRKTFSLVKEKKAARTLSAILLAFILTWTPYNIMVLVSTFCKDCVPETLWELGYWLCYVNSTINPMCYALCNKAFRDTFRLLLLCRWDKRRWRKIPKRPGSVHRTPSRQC
# CHRM1 agonist: agonists of human M1 muscarinic receptor | P11229 | CHO-K1 hM1, Fluo-8 calcium fluorescence, agonist mode; 0% DMSO, 100% acetylcholine EC100 | activation, % at 3 µM | hit rate 0.33% among 360,000 | AID 588814;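 active means activation above the run's mean compound activation plus 3 SD, cut at about 16% in these data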;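 further: peak over basal fluorescence ratio within a 140 s kinetic read after compound addition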
# SKN-1 inh: C. elegans SKN-1 inhibition; hit rate 0.49% among 360,000; C. elegans VP596 Pgst-4::GFP/RFP ratio, acrylamide-induced, 24 h; AID 624304; inhibition, % at 21.8 µM;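 active means interference check ratio from 0.5 to 1.5 plus GFP to RFP signal ratio inhibition reaching or exceeding a fixed threshold, cut at about 30% in these data, passing the limit was not always enough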
# M1 antag: human CHRM1 antagonism; P11229; CHO-K1 hM1, Fluo-8 calcium fluorescence, ACh EC80 antagonist; inhibition, % at 3 µM; hit rate 1.3% among 360,000; AID 588852;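 active means percent inhibition above its own plate's cutoff, namely the mean of that plate's compound wells plus 3 SD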;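 further: peak over basal fluorescence ratio during 140 s after agonist addition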
# Myeloid diff MLP: compounds promoting myeloid differentiation; ER-HoxA9 myeloid progenitors, lysozyme-GFP differentiation, flow cytometry; calls only at 10 µM; hit rate 1% among 360,000; AID 624256;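 active means normalized GFP-positive differentiation at or above the plate's own cutoff, the solvent-only control mean plus 3 SD; inconclusive means no clear call, values can overlap the other calls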;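 further: cells exposed to compound for four days before flow analysis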
# Hits are given with their value; . = inactive; ? = inconclusive; / = not tested or not shown; + = active, no number; ! = not confirmed by another sample.
SMILES,ATG4B inhibitor,CHRM1 PAM,CHRM1 agonist,SKN-1 inh,M1 antag,Myeloid diff MLP
O=C(NC1CCCCC1)N1C[C@H]2C[C@@H](C1)c1cccc(=O)n1C2,.,.,.,.,.,.
O=c1[nH]c(=O)n(-c2ccccc2)c(O)c1/C=C1/C(c2ccccc2)=Nc2ccccc21,.,.,.,36,.,?
COc1cccc(C(c2nnnn2Cc2ccccc2)N2CCC3(CC2)C(=O)NCN3c2ccccc2)c1OC (stereo not given),/,.,.,.,.,.
COc1ccc(C)cc1NC1=NC(C)(C)CS1,.,.,.,.,.,.
OC(Cc1ccccc1)(c1ccccc1)C1CN2CCC1CC2 (stereo not given),.,.,.,.,98,.
CC1CN=C(NCCc2ccccc2)S1 (stereo not given),.,.,.,.,.,.
O=C(c1ccc(Cl)cc1)C1CCCN(Cc2cccc3cccnc23)C1 (stereo not given),.,.,.,.,58.5,.
COc1ccc(-n2c(O)c(/C(C)=N/N3CCCCCC3)c(=O)[nH]c2=O)cc1,.,33.8,.,.,.,.
O=C(c1ccc(Cl)cc1)C1CCCN(Cc2cccc3ncccc23)C1 (stereo not given),.,.,.,.,51.3,.
COC(=O)C1=Nc2ccccc2/C1=C\c1c(O)n(-c2ccc(Br)cc2)c(=O)[nH]c1=O,.,.,.,.,.,.
C[C@]12CCC3C(CC[C@H]4C[C@@H](O)CC[C@]34C)C1CC[C@@]2(O)C(F)(F)F (stereo not given in full),/,.,.,.,.,.
CC(=O)OCC[N+](C)(C)C,.,/,/,.,/,.
CCn1c(O)c(C(=O)CC2NCCc3ccccc32)c(=O)n(CC)c1=S (stereo not given),.,.,.,51,.,.
OC(CC#CCN1CCCCCC1)(c1ccccc1)C1CCCC1 (stereo not given),.,.,.,.,100,.
COC(=O)C1=C(c2ccc(OC)c(OC)c2)C[C@@H]2CC[C@H]1N2C(=O)NC1CC1,.,.,.,.,.,.
Cc1ccc(/C=C2\C(=O)NC(=S)N(c3ccccc3F)C2=O)s1,.,.,.,.,.,.
CCCCn1c(O)c(C(C)=NCc2cc(OC)cc(OC)c2)c(=O)[nH]c1=O,.,.,.,.,.,+
Nc1c(C(=O)NCc2ccco2)c2nc3ccccc3nc2n1CCN1CCOCC1,.,.,.,.,.,.
ClC1C(Cl)C(Cl)C(Cl)C(Cl)C1Cl (stereo not given),.,.,47!,.,.,.
C[C@]12CCC3C(CC[C@H]4C[C@H](O)[C@H](O)C[C@]34C)C1CC[C@@H]2O (stereo not given in full),.,.,.,.,.,.
O=C(c1cccc2ccccc12)C1CCCN(C2CCC2)C1 (stereo not given),.,.,16.5,.,26.4,.
C[C@H]1OC[C@@H](C[N+](C)(C)C)O1,.,.,121,.,83,.
CC(C)CCP(=O)(O)c1ccccc1,.,.,.,.,.,.
CN(C)c1ccc(/C=C/c2cc[n+](C)c3ccccc23)cc1,.,.,.,.,30!,?
O=C1NC(=S)N(c2ccccc2)C(=O)C1C(c1ccncc1)C1C(=O)NC(=S)N(c2ccccc2)C1=O (stereo not given),.,.,.,.,.,.
SMILES,ATG4B inhibitor,CHRM1 PAM,CHRM1 agonist,SKN-1 inh,M1 antag,Myeloid diff MLP
COc1ccc(C(=O)C2CCCN(C3CSCCSC3)C2)cc1OC (stereo not given),.,.,.,.,97,.
CN(C)P1(N(C)C)=NC(C(F)(F)F)=NC(C(F)(F)F)=N1,.,.,.,.,.,.
Cc1ccc(CNC2=NCCS2)cc1,.,.,.,.,.,.
Cc1ccc(CC(=O)N2CCN(Cc3ccccc3)CC2)cc1,.,.,.,.,.,.
COc1cccc(C(=O)C2CCCN(Cc3ccc(F)cc3)C2)c1 (stereo not given),.,.,.,.,.,.
CCN(CC)CCC(=O)O[C@H]1CC[C@]2(C)C3CC[C@@]4(C)C(CC[C@]4(C)O)C3CC[C@H]2C1 (stereo not given in full),.,.,.,.,50,.
CC(CC(C#N)(c1ccccc1)c1ccccc1)N(C)C (stereo not given),.,.,.,.,102,/
C[C@](N)(CCP(=O)(O)O)C(=O)O,.,.,.,49,.,.
COc1cccc(C(=O)C2CCCN(Cc3cccc(C)n3)C2)c1 (stereo not given),.,.,.,.,27.0,.
CN1CCN(C(=O)COc2ccc(N(C)S(=O)(=O)c3ccc(F)cc3)cc2)CC1,.,.,.,.,.,.
CCN(CC)c1ccc(/C=C2\C(=O)NC(=O)N(CC3CCCO3)C2=O)cc1 (stereo not given),.,.,.,42,.,.
Cc1ccc(/C=C2\C(=O)NC(=S)N(c3ccc(F)cc3)C2=O)s1,.,.,.,36,.,.
CC(C)[N+](C)(CCC(C(N)=O)(c1ccccc1)c1ccccc1)C(C)C,.,.,.,.,99,.
COC(=O)C1=C(c2ccc(S(C)(=O)=O)cc2)C[C@@H]2CC[C@H]1N2C(=O)NCCNC(C)=O,.,.,.,.,.,.
O=C(c1cccs1)C1CN2CCC1CC2 (stereo not given),.,.,.,.,38,.
CCOc1cccc(N2C(=O)/C(=C/c3ccco3)C(=O)NC2=S)c1,.,.,.,.,.,.
CCCCCCn1c(O)c(C=Nc2c(C)n(C)n(-c3ccccc3)c2=O)c(=O)[nH]c1=O,.,.,.,.,46.9,.
COC(=O)C1=C(c2ccc(F)cc2OCc2ccccc2)C[C@@H]2CC[C@H]1N2C,.,.,.,.,.,.
O=P(O)(O)CN1CCNCCN(CP(=O)(O)O)CCNCC1,.,.,.,.,.,/
O=C(Cn1cnc2sc3c(c2c1=O)CCCC3)NCCC(=O)N1CCC2(CC1)OCCO2,.,.,.,.,.,.
CC(=O)N(C1=NCCCS1)c1ccc(F)cc1,.,.,.,39,.,.
O=C(NCC1=C(c2cccc3ccccc23)C[C@@H]2CC[C@H]1N2Cc1ccco1)c1cccs1,/,.,.,.,.,.
CCOc1ccc(-n2c(O)c(C=NCCN3CCNCC3)c(=O)[nH]c2=O)cc1,.,.,.,.,.,.
Nc1c(C(=O)NCc2ccco2)c2nc3ccccc3nc2n1Cc1ccccc1,.,.,.,.,.,.
COC(=O)C1=C(c2ccc(OCc3ccccc3)c(F)c2)C[C@@H]2CC[C@H]1N2C,/,.,.,.,29,.
CC1C(=O)OC2CCN3CC4OC4(COC(=O)C(C)(O)C1(C)O)C23 (stereo not given),.,/,/,.,/,.
O=C(N/N=C/c1c(O)n(Cc2ccccc2)c(=O)[nH]c1=O)c1ccccc1O,.,.,.,36.7,.,.
CNC(C(=O)c1ccccc1)C(OC)c1cccc([N+](=O)[O-])c1 (stereo not given),.,.,.,.,.,.
N#C/C(=C\c1ccc(O)cc1)C(=O)O (tested in a mixture with another compound),.,.,.,.,.,+

# High-throughput results: PubChem, several laboratories
